Of roughly 8,800 targets only a part is listed; those with a hit were picked by preference. About 0.5% of all pairs of compound and target were hits.
Each target was assayed with O=C1NC(=O)C(c2cnc3ccccn23)=C1c1cn2c3c(cc(F)cc13)CN(C(=O)N1CCCCC1)CC2 (assay: log2 fold change, soluble protein after heating vs DMSO (PISA); higher = thermal stabilisation; K562 lysate, 10 uM; active = over 0.2 and 3.5 SD of the protein, either way, in both replicates (recomputed)).
In short: (§1)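 Quantification was by TMTpro 16plex LC-MS/MS with equalised channel sums, applied to the supernatant after 21,000xg for 90 min. Samples were crude K562 extract at 1 mg/mL protein in PBS pH 7.4 with 1 mM MgCl2, treated with 10 μM compound for 30 min, heated for 3 min across 48°C-58°C, pooled and brought to 0.5% NP-40 at 4°C. Values are log-two fold changes in thermal stability relative to solvent controls, from duplicates.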

Chain of UniProt P08758 (P08758 whole entry, looked up): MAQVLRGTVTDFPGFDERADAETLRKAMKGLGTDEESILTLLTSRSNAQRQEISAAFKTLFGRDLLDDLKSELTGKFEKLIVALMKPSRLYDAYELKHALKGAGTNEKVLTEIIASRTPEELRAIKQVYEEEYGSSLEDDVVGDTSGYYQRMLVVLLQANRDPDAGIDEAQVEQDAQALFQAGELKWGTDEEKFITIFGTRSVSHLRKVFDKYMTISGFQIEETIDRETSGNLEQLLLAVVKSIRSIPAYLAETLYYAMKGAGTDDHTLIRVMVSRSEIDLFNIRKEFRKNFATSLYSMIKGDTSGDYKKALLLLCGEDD
Chain of UniProt Q9UPW5 (Q9UPW5 whole entry, looked up): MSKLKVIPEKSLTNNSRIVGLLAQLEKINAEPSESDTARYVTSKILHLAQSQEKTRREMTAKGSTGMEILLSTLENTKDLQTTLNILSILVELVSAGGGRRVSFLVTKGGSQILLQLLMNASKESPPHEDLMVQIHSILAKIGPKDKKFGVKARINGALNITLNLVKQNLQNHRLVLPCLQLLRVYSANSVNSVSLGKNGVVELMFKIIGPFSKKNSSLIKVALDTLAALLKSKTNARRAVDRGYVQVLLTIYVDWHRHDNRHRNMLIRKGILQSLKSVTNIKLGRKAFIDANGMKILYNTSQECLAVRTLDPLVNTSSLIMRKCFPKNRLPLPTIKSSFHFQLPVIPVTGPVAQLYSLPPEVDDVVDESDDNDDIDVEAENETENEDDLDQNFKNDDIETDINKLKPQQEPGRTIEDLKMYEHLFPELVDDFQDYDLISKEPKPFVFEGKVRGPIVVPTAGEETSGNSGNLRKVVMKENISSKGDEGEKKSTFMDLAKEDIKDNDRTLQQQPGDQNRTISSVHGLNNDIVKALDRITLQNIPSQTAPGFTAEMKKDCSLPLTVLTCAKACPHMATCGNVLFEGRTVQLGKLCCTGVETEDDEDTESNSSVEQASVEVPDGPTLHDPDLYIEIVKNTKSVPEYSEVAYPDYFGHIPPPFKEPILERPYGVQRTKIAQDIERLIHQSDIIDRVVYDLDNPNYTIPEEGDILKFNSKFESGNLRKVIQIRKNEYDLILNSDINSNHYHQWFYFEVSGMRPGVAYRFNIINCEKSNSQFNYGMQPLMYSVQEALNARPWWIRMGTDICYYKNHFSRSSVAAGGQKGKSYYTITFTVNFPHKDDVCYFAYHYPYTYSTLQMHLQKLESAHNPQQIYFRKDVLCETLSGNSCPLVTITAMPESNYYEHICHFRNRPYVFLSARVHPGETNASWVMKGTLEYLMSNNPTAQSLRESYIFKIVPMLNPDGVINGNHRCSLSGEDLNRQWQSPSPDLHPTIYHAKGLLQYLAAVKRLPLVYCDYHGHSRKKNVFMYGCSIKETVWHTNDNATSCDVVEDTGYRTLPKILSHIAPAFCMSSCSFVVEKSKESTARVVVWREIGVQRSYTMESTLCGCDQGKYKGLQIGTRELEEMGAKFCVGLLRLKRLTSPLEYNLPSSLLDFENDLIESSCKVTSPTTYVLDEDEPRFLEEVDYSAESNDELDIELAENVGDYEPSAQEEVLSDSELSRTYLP
Chain of UniProt P27144 (P27144 whole entry, looked up): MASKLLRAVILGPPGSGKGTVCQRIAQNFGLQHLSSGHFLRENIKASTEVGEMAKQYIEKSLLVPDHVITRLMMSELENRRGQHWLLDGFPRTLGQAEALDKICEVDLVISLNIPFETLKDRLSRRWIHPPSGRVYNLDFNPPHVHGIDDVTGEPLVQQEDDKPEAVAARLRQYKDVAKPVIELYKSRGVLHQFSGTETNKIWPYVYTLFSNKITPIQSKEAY
Chain of UniProt P42684 (P42684 whole entry, looked up): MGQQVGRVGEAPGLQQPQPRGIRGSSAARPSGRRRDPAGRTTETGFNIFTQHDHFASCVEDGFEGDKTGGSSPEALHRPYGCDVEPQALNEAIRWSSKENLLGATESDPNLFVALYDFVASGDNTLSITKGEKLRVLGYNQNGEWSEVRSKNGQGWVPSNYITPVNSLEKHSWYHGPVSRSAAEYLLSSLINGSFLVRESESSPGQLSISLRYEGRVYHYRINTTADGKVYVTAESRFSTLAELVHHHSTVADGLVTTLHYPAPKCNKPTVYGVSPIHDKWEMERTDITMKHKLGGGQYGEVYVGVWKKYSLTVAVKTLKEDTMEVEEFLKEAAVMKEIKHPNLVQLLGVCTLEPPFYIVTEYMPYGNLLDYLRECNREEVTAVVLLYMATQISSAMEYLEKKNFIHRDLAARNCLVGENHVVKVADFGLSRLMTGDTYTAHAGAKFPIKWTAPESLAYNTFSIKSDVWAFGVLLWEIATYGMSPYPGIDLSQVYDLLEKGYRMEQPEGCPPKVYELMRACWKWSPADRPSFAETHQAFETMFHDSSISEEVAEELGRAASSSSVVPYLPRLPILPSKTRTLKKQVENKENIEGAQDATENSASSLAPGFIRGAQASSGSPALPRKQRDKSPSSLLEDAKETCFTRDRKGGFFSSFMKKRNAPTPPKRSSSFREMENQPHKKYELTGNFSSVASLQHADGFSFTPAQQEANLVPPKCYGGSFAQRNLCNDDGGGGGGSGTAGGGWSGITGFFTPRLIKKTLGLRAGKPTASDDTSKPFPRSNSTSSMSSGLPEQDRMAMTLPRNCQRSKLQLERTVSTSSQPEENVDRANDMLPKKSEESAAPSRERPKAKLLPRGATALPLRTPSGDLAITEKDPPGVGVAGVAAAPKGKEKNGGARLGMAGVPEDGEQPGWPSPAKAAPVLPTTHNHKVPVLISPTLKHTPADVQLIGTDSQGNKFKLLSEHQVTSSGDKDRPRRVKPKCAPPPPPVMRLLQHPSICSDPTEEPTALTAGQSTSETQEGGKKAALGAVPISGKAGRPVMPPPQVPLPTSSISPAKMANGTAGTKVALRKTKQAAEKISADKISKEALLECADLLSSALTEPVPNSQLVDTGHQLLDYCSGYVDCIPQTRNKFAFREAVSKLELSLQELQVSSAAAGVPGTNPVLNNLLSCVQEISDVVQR
Chain of UniProt Q12797 (Q12797 whole entry, looked up): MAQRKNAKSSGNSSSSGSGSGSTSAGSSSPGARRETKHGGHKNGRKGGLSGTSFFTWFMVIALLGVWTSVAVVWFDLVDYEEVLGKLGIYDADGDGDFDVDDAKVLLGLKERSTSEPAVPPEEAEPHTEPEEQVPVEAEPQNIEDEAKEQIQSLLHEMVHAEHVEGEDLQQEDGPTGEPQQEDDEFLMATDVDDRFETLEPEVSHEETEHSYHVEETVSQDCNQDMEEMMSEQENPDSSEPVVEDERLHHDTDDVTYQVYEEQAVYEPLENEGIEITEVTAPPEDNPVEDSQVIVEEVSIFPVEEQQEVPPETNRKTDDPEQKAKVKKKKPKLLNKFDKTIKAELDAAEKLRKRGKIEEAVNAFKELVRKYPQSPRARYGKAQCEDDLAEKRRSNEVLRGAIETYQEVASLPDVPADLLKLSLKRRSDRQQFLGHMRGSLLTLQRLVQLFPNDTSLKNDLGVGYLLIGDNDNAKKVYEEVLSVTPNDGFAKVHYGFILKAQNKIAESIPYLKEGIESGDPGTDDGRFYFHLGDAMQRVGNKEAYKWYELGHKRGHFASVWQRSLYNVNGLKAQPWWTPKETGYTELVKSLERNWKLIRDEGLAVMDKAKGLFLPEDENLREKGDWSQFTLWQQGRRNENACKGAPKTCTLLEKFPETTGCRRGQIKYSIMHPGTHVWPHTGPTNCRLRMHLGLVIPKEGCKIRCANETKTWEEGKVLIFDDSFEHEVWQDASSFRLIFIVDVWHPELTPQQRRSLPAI
Chain of UniProt Q8NFV4 (Q8NFV4 whole entry, looked up): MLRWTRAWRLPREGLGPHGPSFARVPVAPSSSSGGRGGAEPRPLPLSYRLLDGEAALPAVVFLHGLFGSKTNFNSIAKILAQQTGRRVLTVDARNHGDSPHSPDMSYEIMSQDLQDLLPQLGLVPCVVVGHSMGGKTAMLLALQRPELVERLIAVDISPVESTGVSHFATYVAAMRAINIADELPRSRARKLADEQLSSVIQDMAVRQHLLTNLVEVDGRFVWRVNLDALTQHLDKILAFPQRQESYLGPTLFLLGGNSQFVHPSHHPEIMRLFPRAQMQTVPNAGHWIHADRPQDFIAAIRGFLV
Chain of UniProt Q9BR61 (Q9BR61 whole entry, looked up): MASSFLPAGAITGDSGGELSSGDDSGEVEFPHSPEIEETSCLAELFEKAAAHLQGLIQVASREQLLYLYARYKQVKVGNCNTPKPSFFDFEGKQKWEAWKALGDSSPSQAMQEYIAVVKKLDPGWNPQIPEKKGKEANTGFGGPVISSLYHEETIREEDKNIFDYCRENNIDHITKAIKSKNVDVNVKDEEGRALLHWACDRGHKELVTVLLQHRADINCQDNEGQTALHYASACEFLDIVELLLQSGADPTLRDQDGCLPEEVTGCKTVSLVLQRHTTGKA
Chain of UniProt Q9Y303 (Q9Y303 whole entry, looked up): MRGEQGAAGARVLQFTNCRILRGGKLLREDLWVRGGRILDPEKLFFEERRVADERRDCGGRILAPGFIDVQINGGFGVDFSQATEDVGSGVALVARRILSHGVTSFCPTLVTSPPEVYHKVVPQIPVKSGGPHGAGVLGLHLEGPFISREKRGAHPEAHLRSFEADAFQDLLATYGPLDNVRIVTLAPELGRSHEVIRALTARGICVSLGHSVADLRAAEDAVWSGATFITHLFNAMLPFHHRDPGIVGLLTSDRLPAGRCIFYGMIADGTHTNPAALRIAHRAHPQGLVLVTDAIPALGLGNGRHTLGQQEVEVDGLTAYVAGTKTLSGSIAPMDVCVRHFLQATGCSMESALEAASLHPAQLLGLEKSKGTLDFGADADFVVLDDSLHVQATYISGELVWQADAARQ
Chain of UniProt Q99943 (Q99943 whole entry, looked up): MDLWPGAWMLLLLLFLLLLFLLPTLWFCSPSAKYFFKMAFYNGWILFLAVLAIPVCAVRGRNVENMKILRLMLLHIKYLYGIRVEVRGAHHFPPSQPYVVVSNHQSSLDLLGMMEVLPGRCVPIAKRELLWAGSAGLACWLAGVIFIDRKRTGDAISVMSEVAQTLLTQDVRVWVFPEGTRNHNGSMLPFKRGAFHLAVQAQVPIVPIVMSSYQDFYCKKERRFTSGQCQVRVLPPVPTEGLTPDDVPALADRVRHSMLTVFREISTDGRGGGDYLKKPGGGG

log2 fold change, inactive:
AIMP1 isoform 2 (UniProt Q12904) 0.007, AMDHD2 isoform 3 (UniProt Q9Y303) -0.002, ANXA11 (UniProt P50995) -0.018, ALDH5A1 isoform 2 (UniProt P51649) -0.057, ABHD11 (UniProt Q8NFV4) 0.003, AKAP11 (UniProt Q9UKA4) -0.057, ANP32A (UniProt P39687) -0.027, APAF1 (UniProt O14727) 0.057, AKR1B1 (UniProt P15121) -0.026, ANXA1 (UniProt P04083) -0.031, ANXA5 (UniProt P08758) -0.017, ALDH18A1 (UniProt P54886) -0.015, ABHD17B (UniProt Q5VST6) 0.032, ARHGAP6 (UniProt O43182) 0.025, ARHGEF1 (UniProt M0QZR4) 0.004, AFF1 isoform 2 (UniProt P51825) -0.046, AGPAT1 (UniProt Q99943) -0.029, ANKRD52 (UniProt Q8NB46) -0.023, ACBD6 (UniProt Q9BR61) 0.028, ASPH (UniProt Q12797) 0.029, AKR1C2 (UniProt P52895) 0.052, AK2 (UniProt P54819) -0.005, ACTBL2 (UniProt Q562R1) 0.019, ABCF3 (UniProt Q9NUQ8) -0.004, ABL2 (UniProt P42684) -0.055, ABL1 isoform 2 (UniProt P00519) -0.042, AMPD3 isoform 4 (UniProt Q01432) -0.021, ALDH2 (UniProt P05091) 0.019, AGL (UniProt P35573) 0.001, AGO4 (UniProt Q9HCK5) -0.006, ABHD16A (UniProt O95870) -0.056, ANKRD40 (UniProt Q6AI12) 0.007, AK4 (UniProt P27144) -0.016, ACADS (UniProt P16219) 0.017, AGTPBP1 (UniProt Q9UPW5) 0.11

The targets below were run with c1cn2cc(-c3ccc4cn[nH]c4c3)nc(Nc3ccc(N4CCOCC4)cc3)c2n1 [entospletinib] in the same assay as above.
In short: as §1

log2 fold change, inactive:
AIMP1 isoform 2 (UniProt Q12904) 0.02, AMDHD2 isoform 3 (UniProt Q9Y303) 0.056, ANXA11 (UniProt P50995) 0.031, ALDH5A1 isoform 2 (UniProt P51649) 0.003, ABHD11 (UniProt Q8NFV4) 0.05, AKAP11 (UniProt Q9UKA4) 0.015, ANP32A (UniProt P39687) 0.026, APAF1 (UniProt O14727) 0.032, AKR1B1 (UniProt P15121) -0.065, ANXA1 (UniProt P04083) 0.011, ANXA5 (UniProt P08758) 0.006, ALDH18A1 (UniProt P54886) 0.022, ABHD17B (UniProt Q5VST6) 0.2, ARHGAP6 (UniProt O43182) 0.004, ARHGEF1 (UniProt M0QZR4) 0.003, AFF1 isoform 2 (UniProt P51825) -0.064, AGPAT1 (UniProt Q99943) 0.003, ANKRD52 (UniProt Q8NB46) -0.057, ACBD6 (UniProt Q9BR61) -0.028, ASPH (UniProt Q12797) -0.016, AKR1C2 (UniProt P52895) -0.014, AK2 (UniProt P54819) 0.012, ACTBL2 (UniProt Q562R1) -0.083, ABCF3 (UniProt Q9NUQ8) -0.013, ABL2 (UniProt P42684) -0.05, ABL1 isoform 2 (UniProt P00519) -0.008, AMPD3 isoform 4 (UniProt Q01432) 0.018, ALDH2 (UniProt P05091) -0.009, AGL (UniProt P35573) -0.018, AGO4 (UniProt Q9HCK5) -0.013, ABHD16A (UniProt O95870) -0.01, ANKRD40 (UniProt Q6AI12) -0.057, AK4 (UniProt P27144) -0.02, ACADS (UniProt P16219) -0.021, AGTPBP1 (UniProt Q9UPW5) 0.035

— the supplement of paper PMC10849652
